# An excerpt weighted towards active compounds, which were near 0.99% of everything screened.
# L3MBTL1 inh-1 – qHTS Assay for the Inhibitors of L3MBTL1; Lethal(3)malignant brain tumor-like protein 1 (Homo sapiens), Q9Y468; AlphaScreen L3MBTL1–H3K9me1 peptide binding; Potency, µM (series often up to 57.1 µM), actives largely listed as inhibitors; 230,000 compounds, 0.66% hits; AID 485360, 2010; further: nearly all actives have a fitted effect of over 60% in size
#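 AlphaScreen proximity signal between nickel-chelate acceptor and streptavidin donor beads (final 10 ug/mL) reports binding of 50 nM L3MBTL1 to 75 nM biotin-H3 K9me1 peptide; complex incubated with compounds 30 min at room temperature; cefsulodin titration as control.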
# WRN helicase inh-1 – qHTS for Inhibitors of WRN Helicase. Bifunctional 3'-5' exonuclease/ATP-dependent helicase WRN (Homo sapiens), Q14191. WRN helicase unwinding, fluorescent forked duplex, kinetic. Potency, µM (series often up to 114 µM), usual class: inhibitors. 360,000 compounds, 0.46% hits; further: nearly all actives have a fitted effect of over 55% in size
#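 Fluorescence dequenching readout, ex 525 nm/em 598 nm, kinetic mode: forked duplex DNA (100 nM final) with adjacent fluorophore and quencher unwound by WRN (20 nM final) with 2 mM ATP. Compound preincubation 15 min, room temperature.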
# BLM helicase inh-1 – qHTS Assay for Inhibitors of Bloom's syndrome helicase (BLM); recombinant BLM DNA unwinding, fluorescence dequenching; Potency, µM (doses to about 56.1 µM), actives largely listed as inhibitors; 350,000 compounds, 0.2% hits; RecQ-like DNA helicase BLM (Homo sapiens), P54132; further: nearly all actives have a fitted effect of over 35% in size
# RECQ1 inh-1 – qHTS Assay for Inhibitors of RecQ-Like Dna Helicase 1 (RECQ1); ATP-dependent DNA helicase Q1 (Homo sapiens), P46063; RECQ1 DNA unwinding, red fluorescence kinetic read; Potency, µM (doses to about 57.3 µM), most hits filed as inhibitors; 240,000 compounds, 0.54% hits; AID 2549, 2010; further: nearly all actives have a fitted effect of over 30% in size
#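 50 nM RECQ1T1 preincubated 15 min with compound in Tris pH 8.0 buffer with MgCl2, DTT, Tween-20 and 2.5 ug/ml poly(dI-dC); started with 200 nM TAMRA/BHQ-2 forked duplex and 2 mM ATP. Unwinding read as fluorescence (525/598 nm), two reads 2 h apart.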
# FEN1 inhibitor – qHTS Assay for the Inhibitors of Human Flap endonuclease 1 (FEN1); Recombinant FEN1 flap cleavage, fluorescence, 15 min; Potency, µM (series often up to 114 µM), most hits filed as inhibitors; 390,000 compounds, 0.35% hits; further: nearly all actives have a fitted effect of over 65% in size
# Target sequence (P39748 whole entry, looked up): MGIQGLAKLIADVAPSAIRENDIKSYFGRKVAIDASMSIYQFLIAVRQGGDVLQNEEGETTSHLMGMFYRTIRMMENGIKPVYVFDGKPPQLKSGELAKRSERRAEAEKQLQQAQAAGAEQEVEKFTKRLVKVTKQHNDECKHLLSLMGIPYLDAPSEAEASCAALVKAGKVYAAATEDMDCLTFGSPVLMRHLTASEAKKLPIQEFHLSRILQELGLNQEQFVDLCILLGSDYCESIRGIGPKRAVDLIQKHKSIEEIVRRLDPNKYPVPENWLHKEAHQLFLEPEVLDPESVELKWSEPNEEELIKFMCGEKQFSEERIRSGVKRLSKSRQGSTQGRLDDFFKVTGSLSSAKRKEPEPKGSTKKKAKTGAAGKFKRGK
#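 In this screen, 50 nM flap DNA substrate was added to 10 nM FEN1 pretreated with compound for 15 min at room temperature; cleavage was followed with reads at 0 and 15 min, and Hill fitting gave concentration–response parameters.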
# RECQ1 inh-2 – Confirmation qHTS Assay for Inhibitors of RecQ-Like Dna Helicase 1 (RECQ1) - Round 2 Cherry Picks. shares compounds with RECQ1 inh-1. recombinant RECQ1 DNA unwinding, red fluorescence. Potency, µM (series often up to 119 µM), actives largely listed as inhibitors. 1,100 compounds, 15% hits. AID 504841, 2011; further: nearly all actives have a fitted effect of over 50% in size
# L3MBTL1 inh-2 – qHTS Assay for the Inhibitors of L3MBTL1: Hit Validation | Potency, µM, actives largely listed as inhibitors | shares compounds with L3MBTL1 inh-1 | L3MBTL1 methyl-lysine binding inhibition, biochemical qHTS | 500 compounds, 91% hits; further: nearly all actives have a fitted effect of over 70% in size
# L3MBTL1 ctr – qHTS Assay for the Inhibitors of L3MBTL1: Hit Validationin AlphaScreen Counterscreen; AID 602224, 2012; AlphaScreen counterscreen, signal inhibition; Potency, µM (highest dose often 57.1 µM), usual class: inhibitors; 500 tested, under 10 active; shares compounds with L3MBTL1 inh-1
# WRN helicase inh-2 – qHTS for Inhibitors of WRN Helicase: Confirmatory Assay for Cherry-picked Compounds; AID 720497, 2013; Potency, µM (top dose mostly 57.1 µM), hits mostly inhibitors; 610 compounds, 63% hits; shares compounds with WRN helicase inh-1; WRN helicase DNA unwinding, fluorescence kinetic; further: nearly all actives have a fitted effect of over 65% in size
# TO DNA binding – qHTS for Inhibitors of WRN Helicase: Thiazole Orange DNA Binding Counterscreen. thiazole orange DNA binding displacement, fluorescence. shares compounds with WRN helicase inh-1. Potency, µM (highest dose often 57.1 µM), usual class: inhibitors. 610 compounds, 10% hits;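 further: drop in dye fluorescence marks compound binding to DNA; nearly all actives have a fitted effect of over 60% in size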
# BLM helicase inh-2 – qHTS for Inhibitors of WRN Helicase: BLM Helicase Counterscreen for WRN Inhibitors; 610 compounds, 60% hits; shares compounds with WRN helicase inh-1; Potency, µM (highest dose often 57.1 µM), hits mostly inhibitors; Recombinant BLM helicase DNA unwinding, red fluorescence; further: nearly all actives have a fitted effect of over 60% in size
# Hits are given with their value; – = inactive; ? = inconclusive; · = no result shown; [ ] = dose if it differs, or a comment. The call rests on the fitted dose curve; in most records, active means well fitted curve in the direction sought with a large enough effect; inconclusive means small, poorly fitted or top-dose-only effect, or another doubt; inactive means no such curve, though single readings can be large; an effect the other way counts as inactive or inconclusive.
SMILES,L3MBTL1 inh-1,WRN helicase inh-1,BLM helicase inh-1,RECQ1 inh-1,FEN1 inhibitor,L3MBTL1 inh-2,L3MBTL1 ctr,others
O=C(O)c1cccc(-n2cccc2/C=C\[N+](=O)[O-])c1,32µM,?,–,–,?,21,–,
Cn1cccc1C1C(C#N)=C(N)OC2=C1C(=O)CC(C)(C)C2 (centres undefined),–,–,–,–,–,·,·,
O=C(O)C1C2C=CC(O2)C1C(=O)NCCC1=CCCCC1 (centres undefined),18µM,–,–,–,–,3.8,–,
O=C(CSc1n[nH]c(-c2ccccc2)n1)c1ccc(O)c(O)c1,?,16µM,–,20µM,–,·,·,RECQ1 inh-2=?;WRN helicase inh-2=19µM;TO DNA binding=–;BLM helicase inh-2=19µM
O=c1c(-c2ccc([N+](=O)[O-])cc2)coc2c(O)c(O)ccc12,·,22µM,–,8.9µM,?,·,·,RECQ1 inh-2=?;WRN helicase inh-2=4.8µM;TO DNA binding=–;BLM helicase inh-2=4.3µM
CCOC(=O)C1=C(COC(=O)/C=C/c2ccco2)NC(=O)NC1C (centres undefined),7.94µM,?,·,·,–,8.44,–,
COC(=O)Cc1cc(=O)n(-c2nc3ccccc3[nH]2)[nH]1,12.6µM,–,–,–,–,6.7,?,
O=C(CCCn1c(=O)c2sccc2n(CC(=O)NCc2ccco2)c1=O)NCc1ccco1,?,–[11.6 µM],–,–,–,·,·,
N=c1c(C(=O)NCc2ccc(F)cc2)cc2c(=O)n3ccccc3nc2n1CCCN1CCOCC1,–,–,–,?,–,·,·,RECQ1 inh-2=–
O=C(/C=C/c1ccco1)Nc1cc(Cl)ccc1C(=O)O,28µM,–,–,–,–,11,–,
Cc1ccc(CNC(=O)CCS(=O)(=O)c2ccc(Br)cc2)cc1,·,25µM,–,?,–,·,·,RECQ1 inh-2=?;WRN helicase inh-2=3.8µM;TO DNA binding=5.4µM;BLM helicase inh-2=2.2µM
Cc1c(C(=O)N(C)c2ccccc2)oc2c1C(O)CC(C)(C)C2 (centres undefined),·,–,–,·,–,·,·,
COCCNC(=O)c1ccc2c(=O)n(CCOC)c(SCC(=O)c3c[nH]c4ccccc34)nc2c1,·,·,–,·,–,·,·,
COCCCN(C(=O)c1cc(-c2ccco2)nc2ccccc12)c1c(N)n(Cc2ccccc2)c(=O)[nH]c1=O,31.6µM,–,·,·,–,18.9,–,
C#CCN1C(=O)S/C(=C\c2ccc(-c3ccc(Cl)c(C(=O)O)c3)o2)C1=O,?,–[11.6 µM],–,·,?,·,·,
COc1ccc(Cc2nnc(NC(=O)Cc3cccs3)s2)cc1OC,6.31µM,?,?,20µM,–,10.6,–,RECQ1 inh-2=?
CCN(C(=O)c1ccc(S(=O)(=O)N2CCC(C)CC2)cc1)C1CCS(=O)(=O)C1 (centres undefined),–,–,·,·,–,·,·,
Cc1sc(-n2cccc2)c(C(=O)O)c1C,–,–,–,?,–,·,·,RECQ1 inh-2=?
O=C(Nc1nc(-c2ccco2)c(-c2ccco2)s1)c1cnccn1,3.5µM,–[11.6 µM],·,·,–,2.7,–,
CC(C)(C)C1CCc2c(sc(NC(=O)C3CCCO3)c2C(N)=O)C1 (centres undefined),–,–,–,–,–,·,·,
COc1ccc(C(=O)NC(C)c2cc(OC)c(OC)cc2Br)cc1 (centres undefined),–,–,–,–,–,·,·,
O=C(CNC(=O)C1CCCCC1)OCC(=O)c1ccc(Br)cc1,·,–,–,·,–,·,·,
O=C(O)/C=C\C(=O)Nc1ccc(Oc2ccccc2)cc1,–,–,–,–,–,·,·,
CN(CC(=O)Nc1ccc(F)cc1)C(=O)c1cc(-c2ccco2)nc2ccccc12,18µM,?,·,·,–,12,–,
Cc1sc(NC(=O)c2sc3nc4c(C)cccc4cc3c2N)c(C#N)c1C,18µM,?,?,–,–,6.7,–,
SMILES,L3MBTL1 inh-1,WRN helicase inh-1,BLM helicase inh-1,RECQ1 inh-1,FEN1 inhibitor,L3MBTL1 inh-2,L3MBTL1 ctr,others
CCOc1ccc(-c2csc(NC(=O)c3ccc(S(=O)(=O)N4CCc5ccccc5C4)cc3)n2)cc1,–,–,–,–,–,·,·,
CCOC(=O)C1NN=C(C(=O)c2ccccc2)C1c1ccc(Cl)cc1 (centres undefined),–,–,–,–,–,·,·,
O=C(O)c1cc(-c2ccco2)nc2cc3ccccc3cc12,10µM,?,–,28µM,–,0.84,–,
CCC(Cc1ccccc1)OC(=O)c1ccccc1C(=O)O (centres undefined),·,–,·,·,–,·,·,
O=C(Nc1cccc2cccnc12)c1cccc2ccccc12,·,–,–,–,–,·,·,
CC(C)S(=O)(=O)C1=NSC2=NC(=O)/C(=C\c3ccc(-c4cccc(C(=O)O)c4)o3)C(=N)N21,12.6µM,?,–,–,22.4µM,3.77,–,
CNc1ccc(/C=C/C(=O)c2ccc(C)cc2)cc1[N+](=O)[O-],–,–,–,?,–,·,·,RECQ1 inh-2=–
CCOC(=O)c1c(N/C=C(\C#N)c2nc(-c3ccc(OC(C)=O)cc3)cs2)sc2c1CCC2,·,–,·,·,–,·,·,
CCCCN(C(=O)c1cccc(-n2cccc2)c1)c1c(N)n(CCC)c(=O)[nH]c1=O,14.1µM,56.2µM,·,·,–,9.47,–,
COc1ccc(OC)c(N2C(=O)[C@@H]3C(c4ccccc4Cl)=NO[C@@H]3C2=O)c1,3.5µM,40µM,–,28µM,50µM,3,–,RECQ1 inh-2=?;WRN helicase inh-2=22µM;TO DNA binding=?;BLM helicase inh-2=17µM
CCOc1ccc(C(=O)CCC(=O)Nc2ccc(C)cn2)cc1,–,–,·,·,–,·,·,
O=C1NC(=Nc2ccc(O)cc2)S/C1=C\C=C\c1ccco1,16µM,?,–,?,–,13,–,RECQ1 inh-2=?;WRN helicase inh-2=19µM;TO DNA binding=?;BLM helicase inh-2=22µM
CC(CNc1ccccc1O)C(=O)O (centres undefined),28µM,–,–,–,–,11,–,
COc1ccc(/C=N/Nc2snc(SC)c2C#N)cc1OC,–,–,–,–,–,·,·,
O=C1CC(c2ccco2)CC(O)=C1C=Nc1cc(Cl)ccc1O (centres undefined),35µM,?,–,22µM,–,·,·,RECQ1 inh-2=?;WRN helicase inh-2=22µM;TO DNA binding=–;BLM helicase inh-2=7.6µM
Cc1cc(C)c2nc(-c3ccccn3)cc(C(=O)Nc3ccc(S(=O)(=O)Nc4onc(C)c4C)cc3)c2c1,?,40µM,?,?,?,·,·,RECQ1 inh-2=?;WRN helicase inh-2=15µM;TO DNA binding=?;BLM helicase inh-2=6.8µM

# Screening data (PubChem)
